Sfp inh: blocks B. subtilis Sfp PPTase activity | hit rate 3.5% among 310,000 | Potency, µM, inactives show largest response in the series, negative = inhibition, most hits filed as inhibitors | AID 1490 | Q9F4F7 | Biochemical Sfp PPTase activity, qHTS;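 further: the enzyme is Sfp with the accession as filed and its product quenches rhodamine fluorescence; 0% = enzyme reaction without inhibitor and -100% = no enzyme wells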
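Reaction rates are the 30-min fluorescence difference (ex 525, em 598 nm) in wells containing 15 nM Sfp, 5 uM rhodamine-CoA and 12.5 uM BHQ-2-YbbR at pH 7.6 with 10 mM MgCl2.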
HP1b binding inh: HP1-beta chromodomain-methylated histone interaction inhibition | P83916 | AlphaScreen HP1-beta / biotin-H3K9me3 peptide binding | Potency, µM (doses to about 114 µM), without a hit: top-dose activity change, negative = inhibition, hits mostly inhibitors | hit rate 0.56% among 390,000; further: nearly all actives have a fitted effect of over 70% in size
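AlphaScreen: HP1-beta (50 nM) preformed 30 min with biotin-H3(1-18)K9me3 peptide (50 nM) in PBS pH 7.4, 0.01% Tween-20. Compound added for 30 min at RT, then streptavidin donor/nickel chelate acceptor beads (10 ug/mL) for 30 min.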
JMJD2A Tudor inh: blocks the human JMJD2A Tudor domain | AID 504339 | hit rate 4.4% among 390,000 | Potency, µM (top dose mostly 114 µM), for the others: top-dose activity change, negative = inhibition, usual class: inhibitors | AlphaScreen JMJD2A-Tudor / H3K4me3 peptide binding | O75164; further: on the % scale 0 is the no-effect control and ±100 the full control effect; nearly all actives have a fitted effect of over 50% in size
Target sequence (O75164 whole entry, looked up, the tested form may be a part): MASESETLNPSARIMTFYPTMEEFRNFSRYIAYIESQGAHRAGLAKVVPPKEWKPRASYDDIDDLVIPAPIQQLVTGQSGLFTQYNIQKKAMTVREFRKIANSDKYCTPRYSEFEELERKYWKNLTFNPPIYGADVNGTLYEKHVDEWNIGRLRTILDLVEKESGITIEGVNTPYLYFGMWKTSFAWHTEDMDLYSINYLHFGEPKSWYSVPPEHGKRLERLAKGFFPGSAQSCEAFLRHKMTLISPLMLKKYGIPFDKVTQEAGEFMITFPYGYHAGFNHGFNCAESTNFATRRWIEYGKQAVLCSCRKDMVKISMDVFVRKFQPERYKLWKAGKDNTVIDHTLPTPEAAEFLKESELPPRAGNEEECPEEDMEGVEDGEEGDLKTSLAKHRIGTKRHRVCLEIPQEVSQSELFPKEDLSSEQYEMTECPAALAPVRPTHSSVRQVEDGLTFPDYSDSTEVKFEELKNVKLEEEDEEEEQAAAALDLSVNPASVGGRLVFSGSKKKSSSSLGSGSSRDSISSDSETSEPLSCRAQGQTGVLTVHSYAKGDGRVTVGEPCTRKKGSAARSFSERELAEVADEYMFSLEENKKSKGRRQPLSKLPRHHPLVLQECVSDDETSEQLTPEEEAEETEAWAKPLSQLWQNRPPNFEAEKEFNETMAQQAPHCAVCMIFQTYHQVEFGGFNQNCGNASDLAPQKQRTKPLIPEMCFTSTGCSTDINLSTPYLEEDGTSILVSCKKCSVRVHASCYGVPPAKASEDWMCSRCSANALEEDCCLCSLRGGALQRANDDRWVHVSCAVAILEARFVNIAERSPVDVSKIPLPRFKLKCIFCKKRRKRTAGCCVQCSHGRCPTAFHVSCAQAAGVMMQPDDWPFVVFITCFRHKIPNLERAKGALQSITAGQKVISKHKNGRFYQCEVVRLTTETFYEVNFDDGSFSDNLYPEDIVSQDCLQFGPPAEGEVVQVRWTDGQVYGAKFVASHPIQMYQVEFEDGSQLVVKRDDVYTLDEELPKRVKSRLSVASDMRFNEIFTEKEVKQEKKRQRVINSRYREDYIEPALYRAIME
G9a inh: blocks human histone lysine methyltransferase G9a | G9a H3K9 monomethylation, AlphaScreen, 2 h | Q96KQ7 | hit rate 8.8% among 350,000 | Potency, µM (doses to about 102 µM), for the others: at the top dose activity, negative = inhibition, actives largely listed as inhibitors; further: on the % scale 0 is the no-effect control and ±100 the full control effect; nearly all actives have a fitted effect of over 75% in size
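Enzyme 20 nM + cpd, 15 min RT; add b-H3K9 pep 500 nM / SAM 20 uM; 2 h RT; anti-H3K9me1 Ab 0.5 ug/mL + SA donor / anti-rabbit acceptor beads 20 ug/mL each, 10 min; AlphaScreen read.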
BAZ2B block: BAZ2B (human) inhibition; Q9UIF8; AlphaScreen BAZ2B-H3K14Ac peptide displacement; Potency, µM (highest dose often 114 µM), without a hit: at the top dose activity change, negative = inhibition, most hits filed as inhibitors; hit rate 4.4% among 360,000; AID 504333; further: on the % scale 0 is the no-effect control and ±100 the full control effect; nearly all actives have a fitted effect of over 60% in size
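Protein-peptide AlphaScreen: BAZ2B 50 nM, b-H3K14Ac 50 nM, 1x PBS pH 7.4 + 0.01% Tween-20. Preincubation 30 min RT; cpd 30 min RT (top 110 uM); beads 20 min RT, light-protected.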
* marks the source's active call; other numbers are inactive results; ? = inconclusive; / = not tested or not shown; ! = a repeat was not active; [ ] = remark or other dose. Hits are enriched below; roughly 12% of the tested compounds scored in any of these assays. The call rests on the fitted dose curve; in most records, active means well fitted curve in the direction sought with a large enough effect; inconclusive means small, poorly fitted or top-dose-only effect, or another doubt; inactive means no such curve, though single readings can be large; an effect the other way counts as inactive or inconclusive. Potency means the concentration at half of the fitted maximal effect.

SMILES	Sfp inh	HP1b binding inh	JMJD2A Tudor inh	G9a inh	BAZ2B block
C/C=C/C=C\C(=O)Nc1cccc(C2=NOC3(C2)C[C@H](C(N)=O)N(C(=O)CC#N)C3)c1 (stereo not given in full)	13µM*	-12%	?	-24%[12.7 µM]	-21%
Nn1c(SCc2ccc(C(=O)O)cc2)nnc1-c1ccc(Cl)cc1Cl	0%	42%	-4%	-12%	10%
Cc1nnc(N/N=C\c2ccc(-c3ccccc3[N+](=O)[O-])o2)n1N	18µM*	-8%	?	6.3µM*	71µM*
COCCn1nnnc1C(c1ccccc1OC)N1CCN(c2ccccc2)CC1 (stereo not given)	14%	33%	45µM*	45µM*	-24%
COc1ccc(C2CC(=O)Oc3c(C(CCN4CCCC(C)C4)c4ccc(N(C)C)cc4)c(OC)cc(OC)c32)cc1 (stereo not given)	89µM*!	14µM*	14µM*	-120%[59 µM]	14µM*
Clc1ccc(/C(Cc2nc3ccccc3[nH]2)=N\Nc2ccccc2)cc1	-3%	-11%	?	7.1µM*	?
CCn1c(SCC(=O)NCCc2ccccc2)nc2sc3c(c2c1=O)CCN(C)C3	4%	17%	-14%	?	0%
O=C(NNC(=S)NC(=O)c1ccccc1[N+](=O)[O-])c1ccccc1O	23%	29%	89µM*	-38%	?
COc1ccc(-n2nc(N)c(C(N)=O)n2)cc1	10%	-19%	-23%[11.4 µM]	45µM*	?
OC(CN1CCC(Cc2ccccc2)CC1)C(F)(F)F (stereo not given)	8%	64%	-1%	-9%[0.501 µM]	2%
O=c1cc(CN2CCN(Cc3ccccc3)CC2)c2cc(Cl)ccc2o1	11%	35%	-21%	45µM*	7%
COCCNC(=O)c1ccc2nc(Cc3ccccc3)oc2c1	/	12%[57 µM]	-11%	3%[59 µM]	-2%
S=C1NC2(CCS1)Oc1ccccc1C1CC(c3ccccc3)=NN12 (stereo not given)	?	/	/	50µM*	?
Cc1cccn2c(=O)c(C=O)c(N3CCN(C)CC3)nc12	21%	16%	-15%	22%[0.501 µM]	0%
CN(C)S(=O)(=O)c1cccc(NC(=O)COC(=O)c2cc3ccccc3oc2=O)c1	16%	25%	-11%	79µM*	18%
CC1(C)Cc2c(c(N3CCOCC3)nc3sc(C(=O)Nc4ccc(Cl)cc4)c(N)c23)CO1	32µM*	-18%	-33%	10µM*!	3%
CCOC(=O)c1c(CN2CCOCC2)n(C)c2cc(Br)c(O)c(CN(C)C)c12	-4%	-6%	-15%	11µM*	?
COc1ccc(CC(=O)NNC(=S)Nc2ccccc2)cc1Cl	15%	10%	-22%	50µM*	?
C/C=C/C=C/C(=O)N1CC2(CC(c3cccc(NC(=O)CCCCC)c3)=NO2)C[C@H]1C(N)=O (stereo not given in full)	22µM*	-4%	-28%	?	-6%
COc1cc(Cl)c(C)cc1NC(=O)CSc1ncc(S(=O)(=O)c2ccc(C(C)(C)C)cc2)c(=O)[nH]1	/	-21%	89µM*	-49%[59 µM]	25µM*
Cc1nn(-c2ccccc2)c2c1N(CC(=O)NCc1ccc(N(C)C)cc1)C(=O)CS2	/	-1%	-27%	-25%[59 µM]	?
CCc1ccc2nc(N(CCCN(C)C)C(=O)c3ccc(S(=O)(=O)N4CCc5ccccc5C4)cc3)sc2c1	63µM*	15%	-14%	/	?
CC(c1ccncn1)N(C)Cc1nc(-c2ccc(C(F)(F)F)cc2)no1 (stereo not given)	14%	40%	5%	15%	39%
CC1CCc2[nH]c3ccc(C(=O)NCCCOC(C)C)cc3c2C1 (stereo not given)	-2%	-7%	?	?	-35%
O=C(N/N=C/c1cc(Cl)ccc1O)c1cccnc1	24%	52%	45µM*	/	7.9µM*
CCOC(=O)c1c(-c2ccccc2)csc1NC(=O)c1cc(-c2ccccc2OC)on1	/	-16%	1%	/	/
Cc1cc(Nc2cccc(Cl)c2Cl)n2ncnc2n1	5%	74%	-15%	/	-6%
Cc1cc(C)cc(OCC(=O)NC2=NCCS2)c1	9%	-5%	-16%[57.1 µM]	17%[59 µM]	7%
C=CCN1C(=O)/C(=C\c2ccco2)C(C(=O)OC)=C1C	20µM*	-12%	?	?	45µM*
